# Test results taken from PubChem BioAssay (EPA / NIEHS).
# Inconclusive results are not listed. The source made the active and inactive calls. Rule for the calls: active = hit-call score of the fitted dose curve at least 0.9, where 1 is the maximum; inconclusive = response in the unintended direction; inactive = score below 0.9.
# What was measured:
# [1] = target: rat CYP1A2, Cyp1a2 (gene 24297) (UniProt P04799); experiment: NVS_ADME_rCYP1A2: NovaScreen (NVS) CYP450-related Enzyme Activity (ADME) Assay for rat CYP1A2 (AID 2283115)
# Chain of rat CYP1A2, Cyp1a2 (gene 24297) (P04799 whole entry, looked up): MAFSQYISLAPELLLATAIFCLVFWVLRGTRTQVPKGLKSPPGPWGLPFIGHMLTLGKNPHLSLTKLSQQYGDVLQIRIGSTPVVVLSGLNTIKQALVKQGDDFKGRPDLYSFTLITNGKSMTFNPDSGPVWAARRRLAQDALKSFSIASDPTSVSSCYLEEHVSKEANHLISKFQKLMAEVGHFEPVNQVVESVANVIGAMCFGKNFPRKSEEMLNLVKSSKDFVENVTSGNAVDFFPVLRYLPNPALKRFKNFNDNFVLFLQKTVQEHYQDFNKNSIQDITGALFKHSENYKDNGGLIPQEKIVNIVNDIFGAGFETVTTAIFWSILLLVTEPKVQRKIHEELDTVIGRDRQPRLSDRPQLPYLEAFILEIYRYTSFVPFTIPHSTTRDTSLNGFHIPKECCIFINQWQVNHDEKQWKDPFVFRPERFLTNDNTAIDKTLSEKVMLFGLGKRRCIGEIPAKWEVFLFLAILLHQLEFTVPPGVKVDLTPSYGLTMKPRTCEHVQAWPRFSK
# Protocol: NVS_ADME_rCYP1A2 is a biochemical, single-readout assay that uses extracted gene-proteins in a cell-free assay. Measurements were taken 1 hour after chemical dosing in a 96-well plate.NVS_ADME_rCYP1A2 is one of one assay component(s) measured or calculated from the NVS_ADME_rCYP1A2 assay. It is designed to make measurements of enzyme activity, a form of enzyme reporter, as detected with fluorescence intensity signals by Fluorescence technology.Data from the assay component NVS_ADME_rCYP1A2 was analyzed into 1 assay endpoint. This assay endpoint, NVS_ADME_rCYP1A2, was analyzed in the positive analysis fitting direction relative to Acetonitrile as the negative control and baseline of activity. Using a type of enzyme reporter, loss-of-signal activity can be used to understand changes in the enzymatic activity as they relate to the gene Cyp1a2. Furthermore, this assay endpoint can be referred to as a primary readout, because this assay has produced multiple assay endpoints where this one serves a enzymatic activity function. To generalize the intended target to other relatable targets, this assay endpoint is annotated to the cyp intended target family, where the subfamily is xenobiotic metabolism.
# Binding assays used specific radioligands (tritiated, iodinated) with non-radioactive competitive displacement ligands in agonist or antagonist protocols (as indicated) and various reference compounds and inhibitors to titrate specific binding to receptors and transporters. Most enzyme assays (CYPs, kinases, phosphatases, proteases, HDACs) used recombinant protein and specific substrates (fluorescence mostly, some colorimetric and radioactive) and inhibitors, followed by a biochemical separation of substrate and product. All assays for the biochemical HTS were initially run in duplicate at a single concentration (10 uM for CYP450 assays and 25 uM for all others). […] Each assay was run with positive and negative controls, and concurrent controls on every plate. The follow-up (secondary) screen tested active chemical-pairs in concentration series, as well as a few additional assays not tested in the primary screen, some selected negative inactives, and several cases re-run in the concentration series for confirmatory purposes.
# [2] = target: rat CYP2D2, Cyp2d26 (gene 25053) (UniProt P10634); experiment: NVS_ADME_rCYP2D2: NovaScreen (NVS) CYP450-related Enzyme Activity (ADME) Assay for rat CYP2D2 (AID 2283124)
# Chain of rat CYP2D2, Cyp2d26 (gene 25053) (P10634 whole entry, looked up): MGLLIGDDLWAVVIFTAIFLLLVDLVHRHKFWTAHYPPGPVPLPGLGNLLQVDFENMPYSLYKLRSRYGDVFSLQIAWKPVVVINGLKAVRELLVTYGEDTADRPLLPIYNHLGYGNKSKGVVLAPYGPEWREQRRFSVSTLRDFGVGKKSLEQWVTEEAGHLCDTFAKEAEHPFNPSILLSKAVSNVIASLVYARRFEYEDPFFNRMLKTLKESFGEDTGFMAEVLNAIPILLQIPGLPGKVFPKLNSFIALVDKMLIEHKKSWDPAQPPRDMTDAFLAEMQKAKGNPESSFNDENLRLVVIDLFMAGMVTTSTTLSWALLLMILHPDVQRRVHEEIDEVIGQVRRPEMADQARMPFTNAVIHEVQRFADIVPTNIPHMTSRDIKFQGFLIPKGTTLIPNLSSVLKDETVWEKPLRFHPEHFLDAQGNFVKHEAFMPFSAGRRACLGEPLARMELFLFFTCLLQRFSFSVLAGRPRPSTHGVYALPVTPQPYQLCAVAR
# Summary of the method: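 Recombinant rat CYP2D2 in a cell-free fluorogenic activity assay, fluorescence read 0.75 h after dosing. Primary screen in duplicate at 10 uM; actives re-run singly in concentration-response to 20 uM, relative to acetonitrile.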
# [3] = test system: rat CYP3A1, gene 25642; experiment: NVS_ADME_rCYP3A1: NovaScreen (NVS) CYP450-related Enzyme Activity (ADME) Assay for rat CYP3A1 (AID 2283126)
# Summary of the method: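 Cell-free recombinant CYP assay with fluorescent substrate, read 0.5 h after dosing. Screened at 10 uM in duplicate, hits at up to 20 uM in concentration-response; loss of signal versus acetonitrile baseline.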
# [4] = target: rat CYP2A2, Cyp2a2 (gene 24895) (UniProt P15149); experiment: NVS_ADME_rCYP2A2: NovaScreen (NVS) CYP450-related Enzyme Activity (ADME) Assay for rat CYP2A2 (AID 2283116)
# Chain of rat CYP2A2, Cyp2a2 (gene 24895) (P15149 whole entry, looked up): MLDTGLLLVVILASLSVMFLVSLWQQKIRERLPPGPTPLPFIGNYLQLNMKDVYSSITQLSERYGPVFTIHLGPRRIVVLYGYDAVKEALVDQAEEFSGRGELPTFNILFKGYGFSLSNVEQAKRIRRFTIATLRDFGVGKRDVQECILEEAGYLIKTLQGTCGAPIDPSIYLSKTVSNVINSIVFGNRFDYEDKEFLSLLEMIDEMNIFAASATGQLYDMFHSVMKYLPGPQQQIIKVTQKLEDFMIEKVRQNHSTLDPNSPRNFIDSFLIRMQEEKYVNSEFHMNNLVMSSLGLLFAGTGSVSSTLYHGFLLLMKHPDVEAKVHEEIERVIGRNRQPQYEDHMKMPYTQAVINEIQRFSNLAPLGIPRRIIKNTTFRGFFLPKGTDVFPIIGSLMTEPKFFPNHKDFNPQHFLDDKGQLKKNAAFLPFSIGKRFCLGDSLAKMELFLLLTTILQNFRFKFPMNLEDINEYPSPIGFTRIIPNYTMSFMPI
# Summary of the method: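 Cell-free recombinant rat CYP2A2 activity with fluorogenic substrate, fluorescence read 0.2 h after dosing. Chemicals screened at 10 uM in duplicate, hits then run in concentration-response up to 20 uM; signal loss versus acetonitrile baseline.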
# [5] = test system: rat CYP2B1, gene 24300; experiment: NVS_ADME_rCYP2B1: NovaScreen (NVS) CYP450-related Enzyme Activity (ADME) Assay for rat CYP2B1 (AID 2283117)
# Summary of the method: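 Recombinant rat CYP2B1 with fluorogenic substrate, read at 0.75 h. Primary screen in duplicate at 10 uM; compounds meeting threshold (e.g., 30% inhibition) re-run in concentration-response up to 20 uM. Fitted against acetonitrile control.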
# [6] = target: rat CYP3A2, Cyp3a2 (gene 266682) (UniProt P05183); experiment: NVS_ADME_rCYP3A2: NovaScreen (NVS) CYP450-related Enzyme Activity (ADME) Assay for rat CYP3A2 (AID 2283128)
# Chain of rat CYP3A2, Cyp3a2 (gene 266682) (P05183 whole entry, looked up): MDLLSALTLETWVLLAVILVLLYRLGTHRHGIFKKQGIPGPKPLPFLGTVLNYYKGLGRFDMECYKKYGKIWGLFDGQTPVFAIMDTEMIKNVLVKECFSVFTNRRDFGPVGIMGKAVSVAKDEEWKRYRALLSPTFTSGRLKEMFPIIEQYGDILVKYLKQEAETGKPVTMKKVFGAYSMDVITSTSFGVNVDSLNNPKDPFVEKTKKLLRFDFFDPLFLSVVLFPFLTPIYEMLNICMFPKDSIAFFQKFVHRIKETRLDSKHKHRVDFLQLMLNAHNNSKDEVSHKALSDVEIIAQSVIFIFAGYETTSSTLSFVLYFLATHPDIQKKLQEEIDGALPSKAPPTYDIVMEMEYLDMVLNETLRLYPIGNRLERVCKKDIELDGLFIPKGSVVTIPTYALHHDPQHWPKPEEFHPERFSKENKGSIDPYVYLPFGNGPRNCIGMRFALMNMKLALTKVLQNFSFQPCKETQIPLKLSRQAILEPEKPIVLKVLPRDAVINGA
# Summary of the method: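 Cell-free rat CYP3A2 enzyme assay with fluorescent substrate, read 0.5 h after dosing. Primary duplicate screen at 10 uM; actives run in concentration-response up to 20 uM, relative to acetonitrile baseline.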
# [7] = target: rat CYP2C13, Cyp2c13 (gene 171521) (UniProt P20814); experiment: NVS_ADME_rCYP2C13: NovaScreen (NVS) CYP450-related Enzyme Activity (ADME) Assay for rat CYP2C13 (AID 2283121)
# Chain of rat CYP2C13, Cyp2c13 (gene 171521) (P20814 whole entry, looked up): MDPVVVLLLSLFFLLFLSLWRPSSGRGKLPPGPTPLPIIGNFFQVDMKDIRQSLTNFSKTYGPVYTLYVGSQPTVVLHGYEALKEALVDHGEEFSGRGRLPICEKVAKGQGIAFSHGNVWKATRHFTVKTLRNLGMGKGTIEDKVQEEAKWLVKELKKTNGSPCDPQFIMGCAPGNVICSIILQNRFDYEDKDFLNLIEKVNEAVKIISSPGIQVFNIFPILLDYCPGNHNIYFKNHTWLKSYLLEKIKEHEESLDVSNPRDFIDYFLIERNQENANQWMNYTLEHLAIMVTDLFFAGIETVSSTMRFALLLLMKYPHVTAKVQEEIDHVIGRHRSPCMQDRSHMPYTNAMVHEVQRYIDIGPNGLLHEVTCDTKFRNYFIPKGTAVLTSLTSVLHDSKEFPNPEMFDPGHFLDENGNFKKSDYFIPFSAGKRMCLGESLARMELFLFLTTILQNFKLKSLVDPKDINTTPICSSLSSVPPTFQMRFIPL
# Summary of the method: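 Recombinant rat CYP2C13 with fluorogenic substrate, 0.75 h cell-free incubation; primary screen in duplicate at 10 uM, actives followed in concentration series. Fluorescence loss relative to acetonitrile control indicates inhibition.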
# [8] = target: rat CYP2D1, Cyp2d1 (gene 266684) (UniProt P10633); experiment: NVS_ADME_rCYP2D1: NovaScreen (NVS) CYP450-related Enzyme Activity (ADME) Assay for rat CYP2D1 (AID 2283122)
# Chain of rat CYP2D1, Cyp2d1 (gene 266684) (P10633 whole entry, looked up): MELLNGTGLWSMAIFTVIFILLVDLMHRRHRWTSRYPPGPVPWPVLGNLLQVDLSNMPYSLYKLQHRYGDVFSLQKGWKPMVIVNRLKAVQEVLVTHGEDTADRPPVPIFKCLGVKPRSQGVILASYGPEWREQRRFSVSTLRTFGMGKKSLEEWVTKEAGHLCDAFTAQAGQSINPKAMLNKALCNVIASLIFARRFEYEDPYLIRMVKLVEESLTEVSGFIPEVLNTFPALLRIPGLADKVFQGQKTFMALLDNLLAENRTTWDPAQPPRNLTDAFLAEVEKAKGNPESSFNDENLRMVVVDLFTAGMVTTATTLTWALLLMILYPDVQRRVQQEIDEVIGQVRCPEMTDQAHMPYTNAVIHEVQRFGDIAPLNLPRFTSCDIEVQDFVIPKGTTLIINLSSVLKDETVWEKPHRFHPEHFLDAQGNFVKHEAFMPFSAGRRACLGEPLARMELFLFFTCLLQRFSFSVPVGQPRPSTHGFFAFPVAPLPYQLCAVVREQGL
# Summary of the method: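 Cell-free fluorescence enzyme-activity assay on extracted rat CYP2D1 protein, read 0.75 h after dosing. Primary screen in duplicate at 10 uM; qualifying chemicals then run in concentration-response to 20 uM max, loss-of-signal versus acetonitrile baseline.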
# [9] = test system: rat CYP2C6, gene 293989; experiment: NVS_ADME_rCYP2C6: NovaScreen (NVS) CYP450-related Enzyme Activity (ADME) Assay for rat CYP2C6 (AID 2283120)
# Summary of the method: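 Cell-free recombinant rat CYP2C6 with fluorogenic substrate, read by fluorescence 1 h after dosing; acetonitrile as negative control. Primary screen at 10 uM in duplicate, actives then in concentration-response up to 20 uM.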
# [10] = target: rat CYP2C12, Cyp2c12 (gene 25011) (UniProt P11510); experiment: NVS_ADME_rCYP2C12: NovaScreen (NVS) CYP450-related Enzyme Activity (ADME) Assay for rat CYP2C12 (AID 2283119)
# Chain of rat CYP2C12, Cyp2c12 (gene 25011) (P11510 whole entry, looked up): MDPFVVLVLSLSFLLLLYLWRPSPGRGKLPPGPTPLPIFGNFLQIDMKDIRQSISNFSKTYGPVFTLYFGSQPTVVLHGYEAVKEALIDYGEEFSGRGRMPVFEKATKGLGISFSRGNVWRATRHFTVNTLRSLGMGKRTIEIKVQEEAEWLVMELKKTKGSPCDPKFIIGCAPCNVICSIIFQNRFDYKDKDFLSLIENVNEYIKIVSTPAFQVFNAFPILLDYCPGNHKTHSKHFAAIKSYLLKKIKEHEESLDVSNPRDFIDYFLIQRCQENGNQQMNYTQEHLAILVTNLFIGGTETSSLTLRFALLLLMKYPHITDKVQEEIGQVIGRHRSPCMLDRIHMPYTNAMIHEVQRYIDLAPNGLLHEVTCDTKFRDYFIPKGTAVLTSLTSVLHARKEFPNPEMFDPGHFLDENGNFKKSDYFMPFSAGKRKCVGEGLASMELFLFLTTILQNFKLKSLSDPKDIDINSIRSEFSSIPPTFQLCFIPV
# Summary of the method: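 Cell-free recombinant rat CYP2C12 activity read by fluorescence 0.5 h after dosing; loss of signal versus acetonitrile control. Primary screen in duplicate at 10 uM; actives then run in concentration-response format.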
structure (smiles),measurement,setting,value
CCOP(=O)(NC(C)C)Oc1ccc(SC)c(C)c1 (stereo not drawn),outcome,[1],inactive
same,AC50,[2],5.06 µM (active)
same,AC50,[3],7.98 µM (active)
CCc1cccc(C)c1N(C(=O)CCl)C(C)COC (stereo not drawn),AC50,[4],5.57 µM (active)
same,AC50,[5],6.43 µM (active)
same,AC50,[3],6.49 µM (active)
same,AC50,[6],6.68 µM (active)
CCOP(=S)(OCC)Oc1cc(C)nc(C(C)C)n1,AC50,[3],6.82 µM (active)
CCC(=O)Nc1ccc(Cl)c(Cl)c1,outcome,[1],inactive
same,AC50,[7],5.42 µM (active)
same,AC50,[8],5.39 µM (active)
same,AC50,[3],4.74 µM (active)
C=C(C)[C@H]1Cc2c(ccc3c2O[C@@H]2COc4cc(OC)c(OC)cc4[C@@H]2C3=O)O1,outcome,[4],inactive
same,outcome,[5],inactive
same,AC50,[7],2.26 µM (active)
same,AC50,[6],2.88 µM (active)
CCOP(=O)(SC(C)CC)N1CCSC1=O (stereo not drawn),AC50,[9],5.01 µM (active)
same,AC50,[3],6.64 µM (active)
same,AC50,[6],8.56 µM (active)
CC1(C(=O)Nc2ccc(O)c(Cl)c2Cl)CCCCC1,AC50,[7],1.37 µM (active)
same,AC50,[6],3.42 µM (active)
C#CCC1=C(C)C(OC(=O)C2C(C=C(C)C)C2(C)C)CC1=O (stereo not drawn),AC50,[4],3.46 µM (active)
same,AC50,[3],7.59 µM (active)
same,AC50,[6],3.03 µM (active)
CCc1cccc(CC)c1N(COC)C(=O)CCl,AC50,[5],3.44 µM (active)
CC(C)=CC1C(C(=O)OCN2C(=O)C3=C(CCCC3)C2=O)C1(C)C (stereo not drawn),AC50,[7],8.97 µM (active)
same,AC50,[2],10 µM (active)
same,outcome,[3],inactive
CCOC(=O)CC(SP(=O)(OC)OC)C(=O)OCC (stereo not drawn),outcome,[4],inactive
same,outcome,[5],inactive
same,AC50,[9],5.32 µM (active)
same,outcome,[7],inactive
same,outcome,[2],inactive
same,outcome,[3],inactive
same,outcome,[6],inactive
C[Si](Cn1cncn1)(c1ccc(F)cc1)c1ccc(F)cc1,AC50,[4],0.0595 µM (active)
same,AC50,[5],0.0371 µM (active)
same,AC50,[10],4.13 µM (active)
same,AC50,[9],0.519 µM (active)
same,AC50,[7],0.173 µM (active)
same,AC50,[8],4.3 µM (active)
same,AC50,[2],1.87 µM (active)
same,AC50,[3],1.23 µM (active)
same,AC50,[6],1.07 µM (active)
CCCCOC(=O)[C@@H](C)Oc1ccc(Oc2ccc(C#N)cc2F)cc1,AC50,[2],12.1 µM (active)
CSc1nc(NC(C)C)nc(NC(C)C)n1,AC50,[7],7.91 µM (active)
same,AC50,[3],5.92 µM (active)
CC[C@H](C)[C@H]1O[C@]2(C=C[C@@H]1C)C[C@@H]1C[C@@H](C/C=C(\C)[C@@H](O[C@H]3C[C@H](OC)[C@@H](O[C@H]4C[C@H](OC)[C@@H](NC)[C@H](C)O4)[C@H](C)O3)[C@@H](C)/C=C/C=C3\CO[C@@H]4[C@H](O)C(C)=C[C@@H](C(=O)O1)[C@]34O)O2,AC50,[4],1.65 µM (active)
same,AC50,[7],6.31 µM (active)
same,AC50,[2],3.96 µM (active)
same,AC50,[3],7.04 µM (active)
same,AC50,[6],8.11 µM (active)
CCCOCC(=Nc1ccc(Cl)cc1C(F)(F)F)n1ccnc1,outcome,[1],inactive
same,AC50,[4],0.0294 µM (active)
same,AC50,[5],0.279 µM (active)
same,AC50,[10],2.46 µM (active)
same,AC50,[9],0.976 µM (active)
same,AC50,[7],0.966 µM (active)
same,AC50,[8],6.88 µM (active)
same,AC50,[2],3.2 µM (active)
same,AC50,[3],2.8 µM (active)
same,AC50,[6],1.7 µM (active)
CN(C)NC(=O)CCC(=O)O,outcome,[6],inactive
